The source made the active and inactive calls. Cut-off read from the data, not from the text of the source, unless noted: active = nuclear beta-catenin stimulation mostly above about 4.2% (no sharp cut-off); inactive = mostly below about 10%.
Columns and labels:
[1] = Wnt pathway potentiators raising nuclear beta-catenin – imaging, WNT3A-conditioned medium, mouse C2C12, NPC library, primary screen (AID 1117326); details: stronger effect = higher value
[2] = stimulators of insulin release from INS-1E, primary screen, cell-based, 5 mM glucose, NPC library (AID 1117329;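 active = compound raises insulin release from rat beta cells at 5 mM glucose, no numeric limit stated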); details: rat INS-1E insulin secretion, at 10 µM, stronger effect = higher value
[3] = growth inhibition of GSK3B-pretreated HCT116 cells – cell-based, CellTiter-Glo, 0.2 to 20 µM (AID 1117336;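 active = compounds lowering colon cancer cell viability after pretreatment blocking the GSK3B kinase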); details: HCT116 viability after GSK3B inhibitor, at 20 µM, stronger effect = higher value
[4] = GLP1 release stimulators, primary, NCI-H716, NPC library (AID 1117341;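 active = compound raises GLP1 secretion from the human gut endocrine cells, with no numeric limit stated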); details: NCI-H716 cells, at 10 µM, stronger effect = higher value
[5] = HCT116 colon cancer cell growth inhibition, primary screen, CellTiter-Glo luminescence, NPC library (AID 1117342;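 active = compounds that lower survival of HCT116 colon cancer cells in the luminescence readout, no numeric limit stated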); details: at 20 µM (top of the series)
[6] = reduced SW480 viability measured with CellTiter-Glo, NPC library, primary (AID 1117343;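 active = compounds that lower viability of the colon cancer cells in the luminescence readout, with no numeric limit stated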); details: CellTiter-Glo luminescence; at 20 µM (top of the series) unless noted
[7] = NPC library primary testing for decreased DLD-1 cell viability via CellTiter-Glo (AID 1117346;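 active = compounds that lower survival of DLD-1 colon cancer cells in the luminescence readout, no cutoff given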); details: DLD-1 viability, CellTiter-Glo luminescence; at 20 µM (top of the series)
[8] = inhibition of endothelial tube formation, primary screen, imaging, VEGF stimulated, CD31 staining, tube area, NPC library (AID 1117340;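 active = compound that reduces growth-factor-driven endothelial tube area in a mixed cell culture, no cutoff stated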); details: VEGF-stimulated ADSC/ECFC co-culture, at 10 µM, stronger effect = higher value
[9] = growth inhibition, single agent or in combination, cell-based, chromothripsis tumors, cisplatin or BGB combos (AID 1671449; in the data active = inhibition above about 80%;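 note: cells exposed for 96 hours; 0% = vehicle DMSO and 100% = killing by high DMSO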); details: LFS_MB_P medulloblastoma cells
[10] = growth inhibition, single agent and combos, cell-based, chromothripsis tumors, cisplatin or BGB combos (AID 1671450; in the data active = inhibition above about 80%;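 note: cells exposed to compound for four days; 0% = vehicle DMSO and 100% = cell killing by high DMSO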); details: HDN33 neuroblastoma cells, stronger effect = higher value
[11] = growth inhibition, single agents and combos, ICB984, cell-based, cisplatin or BGB combos, synergistic combos for chromothripsis tumors (AID 1671451; call rule not given here;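 note: cells exposed for 96 hours before readout; 0% = vehicle DMSO and 100% = killing by high DMSO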); details: ICB984 medulloblastoma cells, drug combinations, stronger effect = higher value
[12] = growth inhibition, single agents and combos, HTB85, cell-based, BGB or cisplatin IC20 combos, synergistic combos for chromothripsis tumors (AID 1671453; in the data active = inhibition above about 80%;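 note: cells exposed for 96 hours before readout; 0% = vehicle DMSO and 100% = high DMSO killing control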); details: HTB85 osteosarcoma cells, drug combinations, stronger effect = higher value
[13] = growth inhibition, MDA-MB-436, cell-based, BGB or cisplatin combos, synergistic combos for chromothripsis tumors (AID 1671458; call rule not given here;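 note: cells exposed for 96 hours; 0% = vehicle DMSO and 100% = killing by high DMSO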); details: MDA-MB-436 breast carcinoma growth inhibition, drug combinations, stronger effect = higher value
[14] = molecular target: Mitogen-activated protein kinase 7 (Homo sapiens) (UniProt Q13164); assay: Gal4-ERK5 driven luciferase induction – cell-based, HTS, primary screen (AID 1508626;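 active = luciferase signal above three times the same-plate solvent-only control wells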;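 note: luciferase driven by Gal4-ERK5 fusion binding five Gal4 sites before minimal TATA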); details: HeLa Gal4-ERK5 transactivation, 18 h, at 5 µM, stronger effect = higher value
Sequence of Mitogen-activated protein kinase 7 (Homo sapiens) (Q13164 whole entry, looked up, the tested form may be a part): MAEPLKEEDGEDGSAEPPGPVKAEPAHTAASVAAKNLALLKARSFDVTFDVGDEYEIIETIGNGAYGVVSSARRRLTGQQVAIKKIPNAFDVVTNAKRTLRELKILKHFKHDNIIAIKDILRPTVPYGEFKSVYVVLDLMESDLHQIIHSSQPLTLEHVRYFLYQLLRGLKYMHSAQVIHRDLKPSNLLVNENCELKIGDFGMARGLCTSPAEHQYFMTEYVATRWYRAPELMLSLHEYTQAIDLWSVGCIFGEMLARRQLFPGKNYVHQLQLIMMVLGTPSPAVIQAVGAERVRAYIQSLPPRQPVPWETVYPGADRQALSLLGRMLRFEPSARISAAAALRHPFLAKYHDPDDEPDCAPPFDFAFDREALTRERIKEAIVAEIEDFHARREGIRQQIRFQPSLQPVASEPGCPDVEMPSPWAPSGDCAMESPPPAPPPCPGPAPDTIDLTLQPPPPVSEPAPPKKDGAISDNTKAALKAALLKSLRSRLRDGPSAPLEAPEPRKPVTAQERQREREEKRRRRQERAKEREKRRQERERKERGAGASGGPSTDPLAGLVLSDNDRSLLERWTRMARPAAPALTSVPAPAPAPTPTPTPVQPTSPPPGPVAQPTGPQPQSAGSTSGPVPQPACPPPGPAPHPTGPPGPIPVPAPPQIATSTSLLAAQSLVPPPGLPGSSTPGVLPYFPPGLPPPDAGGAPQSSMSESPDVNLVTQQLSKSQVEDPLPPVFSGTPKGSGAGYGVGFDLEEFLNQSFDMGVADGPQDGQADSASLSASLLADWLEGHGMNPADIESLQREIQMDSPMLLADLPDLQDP

[15] = EMT-state selective cytotoxicity in co-culture – imaging, PC-3E GFP, TEM4-18 mCherry, primary screen (AID 1345086;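 active = compounds killing one labelled cell type while sparing the other, by normalised counts and ratio limits, not self-fluorescent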;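 note: cells exposed to compound for 72 h before imaging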;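 for red/green cell ratio (normalised): normalised mesenchymal count divided by normalised epithelial count so high means epithelial killing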); details: PC-3E GFP / TEM4-18 mCherry co-culture, imaging cell counts, at 1 µM
[16] = viability loss with induced miR-34 in A549 – imaging, A549 dox-inducible miR-34, nuclei and caspase counts, primary screen (AID 1347080;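 active = compounds whose cell count with miR-34 switched on is under 0.7 times the count with it off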); details: A549 miR-34 inducible, Hoechst nuclei count, 48 h
[17] = molecular target: NAD(+) hydrolase SARM1 (Homo sapiens) (UniProt Q6SZW1); assay: blocking NAD cleavage by SARM1 SAM-TIR – cell lysate, NAD-Glo luminescence (AID 1508614;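 active = compound whose remaining NAD level is above about 45 nM, limit read from the data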;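 note: higher remaining NAD means stronger inhibition of SARM1 NADase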); details: SAM-TIR HEK293T lysate NADase, at 1 µM, stronger effect = higher value
Sequence of NAD(+) hydrolase SARM1 (Homo sapiens) (Q6SZW1 whole entry, looked up): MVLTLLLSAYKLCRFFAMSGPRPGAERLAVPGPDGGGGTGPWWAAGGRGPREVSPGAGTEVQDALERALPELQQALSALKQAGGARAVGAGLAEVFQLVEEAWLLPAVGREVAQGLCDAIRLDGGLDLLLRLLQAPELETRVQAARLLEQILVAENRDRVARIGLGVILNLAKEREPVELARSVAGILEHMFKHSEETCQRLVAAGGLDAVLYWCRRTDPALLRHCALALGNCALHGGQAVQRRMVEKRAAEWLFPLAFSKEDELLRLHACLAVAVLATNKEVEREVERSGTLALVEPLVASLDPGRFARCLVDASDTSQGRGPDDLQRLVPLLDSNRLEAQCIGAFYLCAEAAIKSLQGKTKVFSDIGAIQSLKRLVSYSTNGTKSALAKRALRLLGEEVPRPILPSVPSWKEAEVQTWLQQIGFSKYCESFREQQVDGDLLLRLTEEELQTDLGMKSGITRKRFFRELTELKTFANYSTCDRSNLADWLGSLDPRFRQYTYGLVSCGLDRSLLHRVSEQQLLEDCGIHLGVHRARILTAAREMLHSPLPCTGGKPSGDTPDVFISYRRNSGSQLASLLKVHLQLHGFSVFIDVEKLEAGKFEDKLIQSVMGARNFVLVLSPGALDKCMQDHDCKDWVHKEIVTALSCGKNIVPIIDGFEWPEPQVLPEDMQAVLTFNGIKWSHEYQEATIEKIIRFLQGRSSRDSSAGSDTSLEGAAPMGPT

SMILES: CO[C@H]1O[C@@H]2O[C@@]3(C)CC[C@H]4[C@H](C)CC[C@@H]([C@@H]1C)[C@@]24OO3
- nuclear beta-catenin stimulation ([1]; at 10 µM): 1.9% (inactive)
- nuclear beta-catenin stimulation ([1]; stimulation, at 2 µM): 11.7%
- insulin secretion stimulation [2]: -0.85% (inactive)
- viability decrease [3]: 33.2% (inactive)
- GLP1 secretion stimulation [4]: 2% (inactive)
- inhibition of viability [5]: -3% (inactive)
- viability decrease (inhibition) [6]: 2.9% (inactive)
- viability decrease (inhibition) [7]: 7.2% (inactive)

SMILES: CCOc1cc(NC(C)=O)ccc1C(=O)OC
- nuclear beta-catenin stimulation ([1]; at 10 µM): 2.6% (inactive)
- nuclear beta-catenin stimulation ([1]; stimulation, at 2 µM): 2%
- insulin secretion stimulation [2]: 4.4% (inactive)
- tube area decrease [8]: 11.7% (inactive)
- GLP1 secretion stimulation [4]: 0.3% (inactive)

SMILES: Cc1ccc2nc(N)[nH]c(=O)c2c1Sc1ccncc1
- nuclear beta-catenin stimulation ([1]; at 10 µM): 63.4% (active)
- nuclear beta-catenin stimulation ([1]; stimulation, at 2 µM): 61.7%
- insulin secretion stimulation [2]: 1.1% (inactive)
- viability decrease [3]: 94.2% (active)
- tube area decrease [8]: 50.9% (active)
- GLP1 secretion stimulation [4]: 1.3% (inactive)
- inhibition of viability [5]: 81.5% (active)
- viability decrease (inhibition) [6]: 78.8% (active)
- viability decrease (inhibition) [7]: 42.1% (inactive)
- inhibition ([9]; at 0.5 µM, stronger effect = higher value): 15.7% (inactive)
- inhibition ([9]; measured here: combination with BGB IC20, at 0.005 µM): -4.28%
- inhibition ([9]; measured here: combination with BGB IC40, at 0.005 µM): -17.9%
- inhibition ([9]; measured here: combination with BGB IC40, at 0.05 µM): -6.64%
- inhibition ([9]; measured here: combination with cisplatin, at 0.5 µM, stronger effect = higher value): 12.2%
- inhibition ([9]; measured here: combination with cisplatin, at 5 µM, stronger effect = higher value): -5.06%
- inhibition ([10]; BGB combo, at 5 µM): 21.4%
- inhibition ([10]; at 0.5 µM): -26.6% (inactive)
- inhibition ([10]; cisplatin combo, at 5 µM): 28.1%
- inhibition ([10]; measured here: with BGB IC20 combination, at 0.5 µM): -32.4%
- inhibition ([10]; measured here: with cisplatin IC20 combination, at 0.5 µM): -14.7%
- inhibition ([10]; single agent, at 5 µM): 43.4%
- inhibition ([11]; BGB IC20 combo, at 0.005 µM): -27.9%
- inhibition ([11]; BGB IC40 combo, at 0.005 µM): -29.4%
- inhibition ([11]; BGB IC40 combo, at 0.05 µM): -15.3%
- inhibition ([11]; at 0.5 µM): -23.3% (inactive)
- inhibition ([11]; cisplatin combo, at 0.05 µM): -21.2%
- inhibition ([11]; cisplatin combo, at 0.5 µM): -25.7%
- inhibition ([11]; cisplatin combo, at 5 µM): -19.8%
- inhibition ([11]; measured here: 5 uM single agent, at 5 µM): -37.5%
- inhibition ([12]; at 0.5 µM): -33.1% (inactive)
- inhibition ([12]; measured here: with BGB IC20, at 0.5 µM): -36.1%
- inhibition ([12]; measured here: with BGB IC20, at 5 µM): 7.13%
- inhibition ([12]; measured here: with cisplatin IC20, at 0.5 µM): -25.9%
- inhibition ([12]; measured here: with cisplatin IC20, at 5 µM): 0.276%
- inhibition ([12]; single agent, at 5 µM): 0.242%
- inhibition ([13]; at 0.5 µM): -7.12% (inactive)
- inhibition ([13]; measured here: BGB combination, at 0.5 µM): -5.47%
- inhibition ([13]; measured here: BGB combination, at 5 µM): 11%
- inhibition ([13]; measured here: cisplatin combination, at 0.5 µM): -13.7%
- inhibition ([13]; measured here: cisplatin combination, at 5 µM): 37.3%

SMILES: O=C(OCCO)c1ccccc1O
- nuclear beta-catenin stimulation ([1]; at 10 µM): 0.5% (inactive)
- nuclear beta-catenin stimulation ([1]; stimulation, at 2 µM): -2.3%
- insulin secretion stimulation [2]: 0.25% (inactive)
- GLP1 secretion stimulation [4]: -2.5% (inactive)

SMILES: Cc1cc(-c2ccc(N=Nc3c(S(=O)(=O)O)cc4cc(S(=O)(=O)O)cc(N)c4c3O)c(C)c2)ccc1N=Nc1c(S(=O)(=O)O)cc2cc(S(=O)(=O)O)cc(N)c2c1O
- nuclear beta-catenin stimulation ([1]; at 10 µM): -3.5% (inactive)
- nuclear beta-catenin stimulation ([1]; stimulation, at 2 µM): -1.8%
- insulin secretion stimulation [2]: 2.95% (inactive)
- viability decrease [3]: 35.2% (inactive)
- GLP1 secretion stimulation [4]: -8.7% (inactive)
- inhibition of viability [5]: 22.2% (inactive)
- viability decrease (inhibition) [6]: 37.9% (inactive)
- viability decrease (inhibition) [7]: 23.9% (inactive)

SMILES: CC(=C(CCOC(=O)C(C)C)SSC(CCOC(=O)C(C)C)=C(C)N(C=O)Cc1cnc(C)nc1N)N(C=O)Cc1cnc(C)nc1N
- nuclear beta-catenin stimulation ([1]; at 10 µM): -0.6% (inactive)
- nuclear beta-catenin stimulation ([1]; stimulation, at 2 µM): 4.5%
- insulin secretion stimulation [2]: 31.5% (active)
- viability decrease [3]: 20.6% (inactive)
- inhibition of viability [5]: 30.9% (inactive)
- viability decrease (inhibition) [6]: -6.3% (inactive)
- viability decrease (inhibition) [7]: -3.9% (inactive)

SMILES: COC(=O)CCCCC(CCSS/C(CCO)=C(\C)N(C=O)Cc1cnc(C)nc1N)SC(C)=O (configuration not stated)
- nuclear beta-catenin stimulation ([1]; at 10 µM): 1% (inactive)
- nuclear beta-catenin stimulation ([1]; stimulation, at 2 µM): -1%
- insulin secretion stimulation [2]: 0.75% (inactive)
- GLP1 secretion stimulation [4]: 0.4% (inactive)

SMILES: O=C(O)C(S)C(S)C(=O)O (configuration not stated)
- nuclear beta-catenin stimulation ([1]; at 10 µM): 2.3% (inactive)
- nuclear beta-catenin stimulation ([1]; stimulation, at 2 µM): 0.8%
- insulin secretion stimulation [2]: 1.3% (inactive)
- viability decrease [3]: -17% (inactive)
- tube area decrease [8]: 14% (inactive)
- GLP1 secretion stimulation [4]: 6.2% (inactive)
- inhibition of viability [5]: -11.3% (inactive)
- viability decrease (inhibition) [6]: -31.1% (inactive)
- viability decrease (inhibition) [7]: -4.5% (inactive)
- luciferase signal [14]: 96 AU (inactive)

SMILES: O=[N+]([O-])c1cccc(S(=O)(=O)NCCNS(=O)(=O)c2cccc([N+](=O)[O-])c2)c1
- nuclear beta-catenin stimulation ([1]; at 10 µM): 0.3% (inactive)
- nuclear beta-catenin stimulation ([1]; stimulation, at 2 µM): 0.2%
- insulin secretion stimulation [2]: -0.55% (inactive)
- viability decrease [3]: 38.9% (inactive)
- GLP1 secretion stimulation [4]: 3.1% (inactive)
- inhibition of viability [5]: 7.6% (inactive)
- viability decrease (inhibition) [6]: 6.5% (inactive)
- viability decrease (inhibition) [7]: 14.5% (inactive)

SMILES: CCN(CC)C(=O)c1cccnc1
- nuclear beta-catenin stimulation ([1]; at 10 µM): 2.1% (inactive)
- nuclear beta-catenin stimulation ([1]; stimulation, at 2 µM): -1%
- insulin secretion stimulation [2]: 1.2% (inactive)
- viability decrease [3]: 6.1% (inactive)
- GLP1 secretion stimulation [4]: 1.6% (inactive)
- inhibition of viability [5]: 14.5% (inactive)
- viability decrease (inhibition) [6]: -1.1% (inactive)
- viability decrease (inhibition) [7]: 6.2% (inactive)
- red/green cell ratio (normalised) ([15]; actives lie on both sides, counts scaled to control wells, 1 = unselective): 1.14 (inactive)
- normalised cell number ([15]; measured here: epithelial PC-3E GFP cell survival): 0.99
- normalised cell number ([15]; measured here: mesenchymal TEM4-18 mCherry cell survival): 1.13
- fold change ([16]; stronger effect = lower value, cell number ratio, induced over uninduced): 0.953 (inactive)
- fold change ([16]; measured here: relative caspase fold change +Dox/-Dox): 0.829
- cell count ([16]; measured here: total cells with miR-34 induction, stronger effect = lower value): 8700
- cell count ([16]; measured here: total cells without miR-34 induction): 9130
- remaining NAD [17]: 10 nM (inactive)

SMILES: CC1CCC(C(C)C)C(OC(=O)c2ccccc2O)C1 (configuration not stated)
- nuclear beta-catenin stimulation ([1]; at 10 µM): -1.1% (inactive)
- nuclear beta-catenin stimulation ([1]; stimulation, at 2 µM): -2.6%
- insulin secretion stimulation [2]: -1% (inactive)
- GLP1 secretion stimulation [4]: -8.7% (inactive)

SMILES: CSc1ccc(/C=C2/C(C)=C(CC(=O)O)c3cc(F)ccc32)cc1
- nuclear beta-catenin stimulation ([1]; at 10 µM): -1.4% (inactive)
- nuclear beta-catenin stimulation ([1]; stimulation, at 2 µM): -0.1%
- insulin secretion stimulation [2]: 1.85% (inactive)
- GLP1 secretion stimulation [4]: 9.9% (inactive)

SMILES: C[C@@H]1CCC[C@H](C)N1
- nuclear beta-catenin stimulation ([1]; at 10 µM): 1.3% (inactive)
- nuclear beta-catenin stimulation ([1]; stimulation, at 2 µM): 1%
- insulin secretion stimulation [2]: -1.2% (inactive)
- viability decrease [3]: -2.8% (inactive)
- tube area decrease [8]: 3.6% (inactive)
- GLP1 secretion stimulation [4]: 0.5% (inactive)
- inhibition of viability [5]: -4.9% (inactive)
- viability decrease (inhibition) [6]: 6.2% (inactive)
- viability decrease (inhibition) [7]: 2.2% (inactive)
